Measurements: the supplement of paper PMC6089552
Out of some 3,200 compounds screened, about 300 (9.4%) showed activity. The sample as a whole holds a higher share of actives than the screen did.

System: A673/TR/shEF
Assay: cell viability (LOESS-normalised, relative to median of negative controls) (log2 ratio); higher = more viable cells (less compound effect), active = hit call of the paper (over 3 MAD below the median)
Details: treatment time: 72 h
Procedure, shortened: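 A673/TR/shEF Ewing sarcoma cells (1,500 per well, 384-well plates) were grown with or without doxycycline to induce EWS-FLI1 shRNA knockdown, starting 24 h before compounds. Library compounds at two or more concentrations, with DMSO controls, were added for three days. Cell viability was read by CellTiter-Glo luminescence on an Envision reader, then LOESS-corrected per plate, divided by the median of negative controls and log2-transformed. Hits were wells at least three median absolute deviations from the median of all screened wells.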

[1] = 0.25 µM, library screen: screen1, EWS-FLI1 expression: high (no doxycycline)
[2] = 0.25 µM, library screen: screen1, EWS-FLI1 expression: low (doxycycline-induced shRNA knockdown)
[3] = 2.5 µM, library screen: screen1, EWS-FLI1 expression: high (no doxycycline)
[4] = 2.5 µM, library screen: screen1, EWS-FLI1 expression: low (doxycycline-induced shRNA knockdown)
[5] = 0.25 µM, library screen: screen2, EWS-FLI1 expression: high (no doxycycline)
[6] = 0.25 µM, library screen: screen2, EWS-FLI1 expression: low (doxycycline-induced shRNA knockdown)
[7] = 2.5 µM, library screen: screen2, EWS-FLI1 expression: high (no doxycycline)
[8] = 2.5 µM, library screen: screen2, EWS-FLI1 expression: low (doxycycline-induced shRNA knockdown)
[9] = 0.103 µM, library screen: screen3, EWS-FLI1 expression: high (no doxycycline)
[10] = 0.103 µM, library screen: screen3, EWS-FLI1 expression: low (doxycycline-induced shRNA knockdown)
[11] = 0.308 µM, library screen: screen3, EWS-FLI1 expression: high (no doxycycline)
[12] = 0.308 µM, library screen: screen3, EWS-FLI1 expression: low (doxycycline-induced shRNA knockdown)
[13] = 0.926 µM, library screen: screen3, EWS-FLI1 expression: high (no doxycycline)
[14] = 0.926 µM, library screen: screen3, EWS-FLI1 expression: low (doxycycline-induced shRNA knockdown)
[15] = 2.8 µM, library screen: screen3, EWS-FLI1 expression: high (no doxycycline)
[16] = 2.8 µM, library screen: screen3, EWS-FLI1 expression: low (doxycycline-induced shRNA knockdown)
[17] = 8.3 µM, library screen: screen3, EWS-FLI1 expression: high (no doxycycline)
[18] = 8.3 µM, library screen: screen3, EWS-FLI1 expression: low (doxycycline-induced shRNA knockdown)
[19] = 25 µM, library screen: screen3, EWS-FLI1 expression: high (no doxycycline)
[20] = 25 µM, library screen: screen3, EWS-FLI1 expression: low (doxycycline-induced shRNA knockdown)
[21] = 0.025 µM, library screen: screen1, EWS-FLI1 expression: high (no doxycycline)
[22] = 0.025 µM, library screen: screen1, EWS-FLI1 expression: low (doxycycline-induced shRNA knockdown)
[23] = 25 µM, library screen: screen1, EWS-FLI1 expression: high (no doxycycline)
[24] = 25 µM, library screen: screen1, EWS-FLI1 expression: low (doxycycline-induced shRNA knockdown)

Measured: cell viability (log2)

O=C(O)CSc1nnc(COc2ccccc2)n1-c1ccc(Cl)cc1
inactive: [1] 0.0719 | [2] -0.0199 | [3] 0.0305 | [4] 0.0659

CC1(C)C=CC(=O)[C@@]2(C)C1CC(=O)[C@]1(C)C2CC[C@@]2(C)[C@H](c3ccoc3)OC(=O)C3OC321 (some centres undefined)
inactive: [1] 0.0164 | [2] 0.0615 | [3] 0.135 | [4] 0.0703

C=C(O)CCC/C=C\C[C@@H]1[C@@H](/C=C/[C@H](O)C2Cc3ccccc3C2)[C@@H](F)C[C@@H]1O
inactive: [5] 0.175 | [6] 0.154 | [7] 0.111 | [8] 0.184

Cc1ccc2c(c1)C(N1CCN(C)CC1)=Nc1cccnc1N2
inactive: [5] 0.144 | [6] 0.13 | [7] 0.0813 | [8] 0.0355

CC1(C)C=Cc2cc3ccc(=O)oc3cc2O1
inactive: [1] 0.0334 | [2] 0.0455 | [3] 0.0429 | [4] 0.132

Cc1ccc(C(=O)NCc2ccc3c(c2)OCO3)cc1
inactive: [1] 0.0742 | [2] -0.0061 | [3] 0.0676 | [4] 0.0498

COc1ccccc1/C=C1\SC(=S)N(C2CCS(=O)(=O)C2)C1=O (centres undefined)
inactive: [1] 0.0633 | [2] 0.0907 | [3] 0.0733 | [4] 0.0539

COc1ccc(OC)c(CN2CCN(Cc3cccnc3)CC2)c1
inactive: [1] 0.114 | [2] 0.038 | [3] 0.0976 | [4] -0.0472

N/C(=N/c1nc2ccccc2o1)NC(=O)Nc1ccccc1
inactive: [1] 0.05 | [2] 0.11 | [3] 0.0784 | [4] 0.171

NCC1COc2ccccc2O1 (centres undefined)
inactive: [1] 0.104 | [2] -0.0116 | [3] 0.0686 | [4] 0.0513

COc1cccc(C=CC(=O)O)c1C(C)C
inactive: [1] 0.0613 | [2] 0.0863 | [3] 0.0736 | [4] 0.0985

CCC(=O)OC1[C@@H]2CC3=C4CC(=O)O[C@@H](c5ccoc5)[C@]4(C)CCC3[C@@](C)(C2=O)[C@@H](CC(=O)OC)C1(C)C (some centres undefined)
inactive: [1] 0.0873 | [2] -0.00184 | [3] 0.0649 | [4] 0.122

NCCC(=O)N[C@@H](Cc1cnc[nH]1)C(=O)O
inactive: [1] 0.026 | [2] 0.0201 | [3] 0.0679 | [4] 0.084

CC(C)n1c(/C=C/C(O)CC(O)CC(=O)O)c(-c2ccc(F)cc2)c2ccccc21 (centres undefined)
active: [17] -0.668 | [18] -0.538 | [19] -2.7 | [20] -1.87
inactive: [9] 0.107 | [10] 0.0332 | [11] 0.201 | [12] 0.108 | [13] 0.169 | [14] 0.0801 | [15] 0.0218 | [16] -0.0661

CC(C)c1c(C(=O)Nc2ccccc2)c(-c2ccccc2)c(-c2ccc(F)cc2)n1CC[C@@H](O)C[C@@H](O)CC(=O)O
inactive: [1] 0.091 | [2] 0.0242 | [3] 0.147 | [4] -0.0132

O=C(O)C[C@H](O)C[C@H](O)/C=C/c1c(C2CC2)nc2ccccc2c1-c1ccc(F)cc1
inactive: [9] 0.0626 | [10] -0.0656 | [11] -0.114 | [12] -0.0155
active: [13] -0.533 | [14] -0.345 | [15] -1.53 | [16] -0.986 | [17] -2.09 | [18] -1.25 | [19] -3.51 | [20] -3.56

O=C1O[C@H]([C@@H](O)CO)C([O-])=C1[O-].[Ca+2]
inactive: [1] 0.0808 | [2] 0.0736 | [3] 0.131 | [4] 0.127

CC1=C(C(=O)Nc2ccccc2Cl)C(c2ccccc2Cl)NC(=S)N1 (centres undefined)
inactive: [1] 0.0969 | [2] 0.0233 | [3] 0.106 | [4] 0.0823

CCc1c(C)c(C#N)c2nc3ccccc3n2c1-n1ccnc1C
inactive: [1] 0.109 | [2] 0.0379 | [3] 0.104 | [4] 0.136

CC(=O)Oc1ccc2c(c1)CC[C@@H]1[C@@H]2CC[C@]2(C)[C@@H](O)CC[C@@H]12
inactive: [1] 0.103 | [2] -0.00729 | [3] 0.0771 | [4] 0.0723

COc1c(O)cc(O)c2c(=O)c(-c3ccc(O)cc3)coc12
inactive: [1] 0.0728 | [2] 0.0747 | [3] 0.145 | [4] 0.165

COc1c/c(=C2\C=c3ccccc3=N2)[nH]/c1=C\c1[nH]c(C)cc1C
inactive: [9] -0.00852 | [10] -0.0389
active: [11] -0.218 | [12] -0.107 | [13] -0.709 | [14] -0.236 | [15] -2.64 | [16] -1.14 | [17] -3.15 | [18] -1.55 | [19] -4.31 | [20] -2.5

COc1nc(N/N=C/c2ccccc2F)nc(N2CCCCC2)n1
inactive: [1] 0.0265 | [2] 0.00454 | [3] 0.104 | [4] -0.0151

NC(Cc1ccc(F)cc1)C(=O)O (centres undefined)
inactive: 0.025 µM, library screen: screen2, EWS-FLI1 expression: high (no doxycycline) 0.118 | 0.025 µM, library screen: screen2, EWS-FLI1 expression: low (doxycycline-induced shRNA knockdown) 0.0851 | [1] 0.119 | [2] 0.172 | [5] 0.158 | [6] 0.0689 | [3] 0.144 | [4] 0.0179 | [7] 0.2 | [8] 0.0773 | 25 µM, library screen: screen2, EWS-FLI1 expression: high (no doxycycline) 0.0209 | 25 µM, library screen: screen2, EWS-FLI1 expression: low (doxycycline-induced shRNA knockdown) 0.0999

CSCCC(NC=O)C(=O)NC(C)C(=O)O (centres undefined)
inactive: [1] 0.11 | [2] 0.0779 | [3] 0.177 | [4] 0.154

O=C1c2ccc(O)c(O)c2C(=O)c2c(O)ccc(O)c21
inactive: [1] 0.0226 | [2] 0.0878 | [3] 0.117 | [4] -0.00838

O=C1c2cccc(O)c2C(=O)c2c(O)cccc21
inactive: [1] 0.127 | [2] 0.109 | [3] 0.149 | [4] 0.271

O=C1c2c(O)ccc(O)c2C(=O)c2c(NCCNCCO)ccc(NCCNCCO)c21
active: [9] -0.962 | [10] -0.246 | [1] -1.93 | [2] -0.576 | [5] -2.25 | [6] -0.221 | [11] -1.25 | [12] -0.351 | [13] -1.51 | [14] -0.325 | [3] -4.22 | [4] -3.67 | [7] -2.87 | [8] -0.985 | [15] -2.02 | [16] -0.758 | [17] -3.96 | [18] -3.09 | [19] -4.26 | [20] -4.25

NC(N)=NCCC[C@H](N[C@H](CCC(=O)O)C(=O)O)C(=O)O
inactive: [1] 0.0848 | [2] 0.0238 | [3] 0.123 | [4] 0.0291

C=CC(=O)c1ccc2ccccc2c1
inactive: [22] 0.0903 | [2] 0.00371 | [4] 0.198 | [24] -0.0301
active: [3] -0.264 | [23] -0.287
0.279: [21]
0.286: [1]

C/C(=C\C(=O)Nc1ccccc1C(=O)O)c1ccc2ccccc2c1
inactive: [9] 0.0459 | [10] 0.0279 | [11] -0.00745 | [12] -0.00325 | [13] -0.0219 | [14] 0.0436 | [15] 0.00499 | [16] -1.3e-05 | [17] -0.0171 | [18] 0.0177 | [19] 0.0665 | [20] 0.0416

O=P(O)(O)C(O)c1ccc2ccccc2c1 (centres undefined)
inactive: [21] 0.0997 | [22] 0.0649 | [1] 0.143 | [2] -0.0248 | [3] 0.0554 | [4] 0.0311 | [23] 0.0292 | [24] 0.0551

NC(=O)c1cc[n+](CC2=C(C(=O)O)N3C(=O)[C@@H](NC(=O)C(c4ccccc4)S(=O)(=O)O)[C@H]3SC2)cc1 (some centres undefined)
inactive: [1] -0.0396 | [2] 0.081 | [3] -0.00797 | [4] 0.0119

CN1CCN(c2nc3ccccn3c(=O)c2/C=C2\SC(=S)N(C)C2=O)CC1
inactive: [1] 0.017 | [2] -0.00298 | [3] 0.0372 | [4] -0.00837

COc1ccc(-c2cc(=O)c3c(O)c(OC)c(OC4OC(COC5OC(C)C(O)C(O)C5O)C(O)C(O)C4O)cc3o2)cc1 (centres undefined)
inactive: [1] 0.0877 | [2] 0.0838 | [3] 0.171 | [4] 0.116

COc1ccc(-c2cc(=O)c3c(O)cc(O[C@@H]4O[C@H](CO[C@@H]5O[C@@H](C)[C@H](O)[C@@H](O)[C@H]5O)[C@@H](O)[C@H](O)[C@H]4O)cc3o2)cc1
inactive: [1] 0.0703 | [2] 0.0696 | [3] 0.0879 | [4] 0.0994

COc1ccc(-c2cc(=O)c3c(O)c(OC)c(OC)cc3o2)cc1O
active: [3] -0.654
inactive: [1] -0.076 | [2] -0.0378 | [4] -0.145

COc1ccc(-c2cc(=O)c3c(O)cc(O)cc3o2)cc1O
inactive: [1] -0.0193 | [2] -0.536 | [3] -0.0793 | [4] 0.0681

COc1cc(O)c2c(=O)cc(-c3ccc(OC)c(O)c3)oc2c1
inactive: [1] 0.0474 | [2] 0.00819 | [3] 0.132 | [4] 0.0369

COc1ccc(-c2cc(=O)c3c(O)cc(O[C@@H]4O[C@H](CO[C@@H]5O[C@@H](C)[C@H](O)[C@@H](O)[C@H]5O)[C@@H](O)[C@H](O)[C@H]4O)cc3o2)cc1O
inactive: [2] 0.0382 | [4] 0.0709
active: [1] -0.0892 | [3] -0.0968
